Consider 7 molecules from PubChem BioAssay (NCATS).

Assay [1] concerns the target Lysosomal acid glucosylceramidase (Homo sapiens) (UniProt P04062). The experiment in a line: Glucocerebrosidase-p2 (AID 348; in the data active means potency below about 10 µM; further: potency means the concentration at half of the fitted maximal effect). The settings on record: purified GBA, blue fluorogenic substrate, 40 min. Summed up:
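Normal human glucocerebrosidase (0.2 nM) with blue fluorogenic substrate (80 uM final) in citrate/phosphate pH 5.9 with 10mM sodium taurocholate, 0.01% tween-20; 40 min RT, NaOH/glycine stop; fluorescence Ex 365/Em 440; AC50 from a titration from 0.6 nM upwards.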

Assay [2] is described as follows: AP1 Signaling Pathway (AID 357).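 Further: ME-180 reporter cells stimulated with EGF at its EC50 level; on the % scale 0 is the no-effect control and ±100 the full control effect.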 The settings on record: ME-180 AP-1-bla reporter, EGF-induced, beta-lactamase ratio, 5 h; at 7.69 µM (top of the series) unless noted. Summed up:
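In this screen, ME-180 cells in Opti-MEM with 0.5% dialyzed FBS received EC50 EGF and compound titrations for 5 h. AP-1 reporter beta-lactamase was detected via CCF4 ratio, giving AC50 for positive and negative modulators.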

Assay [3] has as its target Cytochrome P450 1A2 (Homo sapiens) (UniProt P05177). Briefly: p450-cyp1a2 (AID 410; calls by dose curve). Conditions: recombinant CYP1A2, luciferin-ME demethylation, luminescence; series mostly up to 57 µM. The gist of the method: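 20nM CYP1A2, 100uM Luciferin-ME (=Km), 100mM KPO4; cpd 10 min RT; +NADPH regen, 60 min RT; stop/detect 20 min; luminescence. Normalized to furafylline 57 uM = full inhibition.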

The nature of assay [4]: Stat Signaling Pathway (AID 446).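 Further: ME-180 cervical cancer cells given 40 pM IL-6 alongside compound; SIE-controlled beta-lactamase reporter measured as 460/530 nm FRET emission ratio; on the % scale 0 is the no-effect control and ±100 the full control effect.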 The settings on record: ME-180 SIE beta-lactamase reporter, IL-6 stimulated, 5 h; at 7.69 µM (top of the series) unless noted. The gist of the method: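 FRET read-out (405 nm excitation, 460/530 nm emission) of a beta-lactamase reporter under a STAT-inducible element in ME-180 cervical carcinoma cells. Cells with compound receive 40 pM IL-6 for 5 h. Values are normalised to AC90 stimulation and AC90 JAK-inhibitor controls.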

The target of assay [5] is Glucocorticoid receptor (Homo sapiens) (UniProt P04150). The experiment in a line: GR-EFC Redistribution (AID 451; calls by dose curve; further: potency means the concentration at half of the fitted maximal effect). The settings on record: CHO-K1 GR-EFC translocation, beta-gal luminescence, 2 h. The gist of the method: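 Translocation of GR-ED fusion to nuclear EA restores b-gal, read by luminescence after 1 h room-temperature detection. Engineered CHO-K1 biosensor cells, 1,000/well, exposed 2 h at 37 C to titrations up to 46 uM final.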

Assay [6] addresses Mitogen-activated protein kinase 10 (Mus musculus) (UniProt Q61831). Briefly: JNK3 AlphaScreen Assay (AID 530).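 Further: kinase came from lysate of stimulated human HepG2 cells; signal reports phosphorylation of biotinylated GST-cJun 1-79 at Ser73 with 10 µM ATP; on the % scale 0 is the no-effect control and ±100 the full control effect.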 The settings on record: JNK3 lysate, c-Jun phosphorylation; series mostly up to 57.1 µM. Summed up: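 Kinase buffer: 20 mM Tris-HCl pH 7.6, 10 mM MgCl2, 1 mM DTT, 0.1 mM Na3VO4, 0.01% Tween-20; ATP 10 uM. Substrate biotin-GST-cJun(1-79), enzyme from activated HepG2 lysates. Detection by Ser73 phospho-antibody AlphaScreen.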

In assay [7] the target is 3',5'-cyclic-AMP phosphodiesterase 4B (Homo sapiens) (UniProt Q07343). The experiment in a line: qHTS Assay for Inhibitors of PDE-IV (AID 607; active means well fitted activation curve with a large enough effect in the main read-out, with a control signal flat, not every such curve was filed as active; further: % of control where 0% means no effect). The settings on record: HEK293 ACTOne CNG channel cells, membrane potential fluorescence; series mostly up to 22.9 µM. Summed up: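 Cell-based read-out of cAMP via a modified cyclic nucleotide-gated channel and membrane potential dye (535/590 nm) in HEK293 cells expressing PDE4 endogenously. Compounds tested up to 22.9 uM final; 100 uM RO 20-1724 reference.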
(In general: qHTS replaces the single test concentration by a dilution series.)

Assay [8] can be described thus: qHTS Assay for Lipid Storage Modulators (AID 1519; calls by dose curve). Conditions: Drosophila S3 cells, BODIPY lipid droplet/cell ratio, laser cytometry, cells loaded with oleic acid; for activity change, negative = inhibition: at 57.5 µM (top of the series). Summed up:
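Cells seeded at 5,000 per well were treated with compounds over a concentration series and loaded with oleic acid (400 uM, as added). Lipid droplet fluorescence (488 nm excitation, 500-530 nm channel) was read by laser-scanning cytometry and normalized to 20 uM Triacsin C.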

Assay [9] can be described thus: Primary qHTS for small molecule stabilizers of the endoplasmic reticulum resident proteome: Secreted ER Calcium Modulated Protein (SERCaMP) assay (AID 1508630; active means well fitted curve in the direction sought with a large enough effect; an effect the other way counts as inactive or inconclusive; further: on the % scale 0 is the no-effect control and ±100 the full control effect). Conditions: SH-SY5Y GLuc-SERCaMP (Gaussia luciferase released on ER calcium loss) secretion, thapsigargin, luminescence; series mostly up to 38.4 µM. Summed up: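 The SH-SY5Y reporter protocol was run at 3 concentrations up to 38.3 uM (primary) or 11 concentrations (follow-up): 16 h compound, 100 nM thapsigargin for 4 h, then extracellular luciferase luminescence.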

Assay [10] has as its target Cytochrome P450 3A4 (Homo sapiens) (UniProt P08684). Briefly: qHTS Assay for Inhibitors and Substrates of Cytochrome P450 3A4 (AID 884; active means well fitted curve in the direction sought with a large enough effect; an effect the other way counts as inactive or inconclusive; further: on the % scale 0 is the no-effect control and ±100 the full control effect; nearly all actives have a fitted effect of over 50% in size). The settings on record: recombinant CYP3A4, Luciferin-PPXE luminescence; series mostly up to 57.1 µM. Summed up: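 Luminescent readout of luciferin produced by CYP3A4 (20 nM) dealkylation of Luciferin-PPXE, 25 uM (its KM). NADPH-driven reaction ran 60 min at RT after 10 min compound preincubation; data scaled to 57 uM ketoconazole as 100% inhibition.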

The target is the same in assay [11]. Briefly: qHTS Assay for Activators of Cytochrome P450 3A4 (AID 885; active means well fitted curve in the direction sought with a large enough effect; an effect the other way counts as inactive or inconclusive; further: nearly all actives have a fitted effect of over 65% in size; further: potency means the concentration at half of the fitted maximal effect). The settings on record: recombinant CYP3A4, Luciferin-PPXE luminescence, 60 min; series mostly up to 57.1 µM. The gist of the method: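 Luminescent readout of luciferin formed from 25 uM Luciferin-PPXE (KM level) by 20 nM CYP3A4 in 200 mM KPO4, with 60 min NADPH-driven reaction at room temperature after 10 min compound exposure. Ketoconazole (57 uM) defined 100% inhibition.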

Assay [12] is described as follows: NFAT Signaling Pathway (AID 444). The settings on record: Jurkat NFAT-bla M1, carbachol, beta-lactamase ratio, 5 h; at 7.69 µM (top of the series) unless noted. The gist of the method: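 Read-out: CCF4 FRET ratio (460 nm/530 nm) after 1 h RT dye loading, used for %activity and AC50 from titration series. Cells: Jurkat NFAT-β-lactamase/M1 line, treated with compound plus 1 uM carbachol for 5 h, 37 °C.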

A short description of assay [13]: qHTS Assay for Identification of Small Molecule Agonists for Hypoxia Response Element Signaling Pathway (AID 914; active means well fitted activation curve with a large enough effect in the signal ratio, with a control signal flat, not every such curve was filed as active; the % refers to the signal ratio; further: % of control where 0% means no effect). The settings on record: ME-180 (cervical carcinoma) HRE-bla reporter, beta-lactamase ratio, CoCl2, 17 h; activation: stronger effect = higher value. The gist of the method: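 AC50 values come from titration-series %Activity, taken as the 460/530nm ratio of CCF4 fluorescence (excitation 405nm). CellSensor HRE-bla ME-180 cells were treated 17 hours at 37 C with compound plus an EC50 level of CoCl2.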

The mark [14] stands for this setting: measured here: cell count channel max response.
[15] abbreviates: measured here: lipid channel max response.

Inconclusive results are not listed. Calls of active or inactive are those of the source. Unless noted, the call rests on the fitted dose curve; in most records, active means well fitted curve in either direction with a large enough effect (not every such curve was filed as active); inconclusive means small, poorly fitted or top-dose-only effect, or another doubt; inactive means flat fitted curve, though single readings scatter.

Chain of Glucocorticoid receptor (Homo sapiens) (P04150 whole entry, looked up, the tested form may be a part): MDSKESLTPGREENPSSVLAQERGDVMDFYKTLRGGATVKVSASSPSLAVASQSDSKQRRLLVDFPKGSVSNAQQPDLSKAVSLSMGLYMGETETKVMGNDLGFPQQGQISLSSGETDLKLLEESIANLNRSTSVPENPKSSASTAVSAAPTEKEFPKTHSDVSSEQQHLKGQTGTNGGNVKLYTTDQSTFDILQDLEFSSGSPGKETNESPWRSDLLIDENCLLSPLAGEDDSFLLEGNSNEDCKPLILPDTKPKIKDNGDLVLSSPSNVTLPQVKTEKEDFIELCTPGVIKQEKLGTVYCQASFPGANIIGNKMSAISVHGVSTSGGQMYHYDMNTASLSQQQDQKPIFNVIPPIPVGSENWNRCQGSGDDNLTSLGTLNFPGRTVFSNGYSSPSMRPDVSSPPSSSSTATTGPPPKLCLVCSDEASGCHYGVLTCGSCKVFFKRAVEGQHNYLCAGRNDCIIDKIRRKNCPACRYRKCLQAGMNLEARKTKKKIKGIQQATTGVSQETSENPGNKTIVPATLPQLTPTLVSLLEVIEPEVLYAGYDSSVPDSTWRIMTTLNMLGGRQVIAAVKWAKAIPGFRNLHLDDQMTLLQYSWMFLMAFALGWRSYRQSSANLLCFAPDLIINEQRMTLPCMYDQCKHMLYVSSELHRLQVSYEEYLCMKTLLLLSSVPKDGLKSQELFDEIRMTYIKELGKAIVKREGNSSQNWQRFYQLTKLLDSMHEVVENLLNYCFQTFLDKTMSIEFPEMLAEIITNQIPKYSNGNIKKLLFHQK
Chain of Cytochrome P450 3A4 (Homo sapiens) (P08684 whole entry, looked up): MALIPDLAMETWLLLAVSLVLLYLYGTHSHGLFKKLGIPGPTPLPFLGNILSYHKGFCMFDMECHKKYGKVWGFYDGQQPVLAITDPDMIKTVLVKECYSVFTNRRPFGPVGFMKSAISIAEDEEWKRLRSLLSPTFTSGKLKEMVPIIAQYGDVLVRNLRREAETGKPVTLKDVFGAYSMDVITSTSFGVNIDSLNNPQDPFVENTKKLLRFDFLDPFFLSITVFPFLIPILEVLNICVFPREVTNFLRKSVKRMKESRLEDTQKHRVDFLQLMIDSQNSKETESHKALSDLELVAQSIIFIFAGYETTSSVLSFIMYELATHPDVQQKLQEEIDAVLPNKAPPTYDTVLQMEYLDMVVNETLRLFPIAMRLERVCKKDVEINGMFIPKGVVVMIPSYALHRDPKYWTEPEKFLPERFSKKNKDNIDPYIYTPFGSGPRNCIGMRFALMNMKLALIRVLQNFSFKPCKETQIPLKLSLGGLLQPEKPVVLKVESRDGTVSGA
Chain of Cytochrome P450 1A2 (Homo sapiens) (P05177 whole entry, looked up): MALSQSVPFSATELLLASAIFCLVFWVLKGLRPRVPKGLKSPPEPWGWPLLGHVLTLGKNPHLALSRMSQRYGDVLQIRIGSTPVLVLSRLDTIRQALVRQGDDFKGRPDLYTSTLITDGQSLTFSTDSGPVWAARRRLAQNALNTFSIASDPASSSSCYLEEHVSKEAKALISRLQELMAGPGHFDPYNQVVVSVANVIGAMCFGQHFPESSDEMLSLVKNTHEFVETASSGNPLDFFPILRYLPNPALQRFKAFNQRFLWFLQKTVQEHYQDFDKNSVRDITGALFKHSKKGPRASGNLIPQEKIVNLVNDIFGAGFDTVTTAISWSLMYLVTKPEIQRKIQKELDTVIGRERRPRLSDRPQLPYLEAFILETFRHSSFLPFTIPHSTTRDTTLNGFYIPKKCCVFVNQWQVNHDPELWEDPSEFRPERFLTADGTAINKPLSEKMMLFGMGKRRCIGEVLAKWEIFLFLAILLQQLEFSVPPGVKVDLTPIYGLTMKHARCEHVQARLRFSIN
Chain of 3',5'-cyclic-AMP phosphodiesterase 4B (Homo sapiens) (Q07343 whole entry, looked up): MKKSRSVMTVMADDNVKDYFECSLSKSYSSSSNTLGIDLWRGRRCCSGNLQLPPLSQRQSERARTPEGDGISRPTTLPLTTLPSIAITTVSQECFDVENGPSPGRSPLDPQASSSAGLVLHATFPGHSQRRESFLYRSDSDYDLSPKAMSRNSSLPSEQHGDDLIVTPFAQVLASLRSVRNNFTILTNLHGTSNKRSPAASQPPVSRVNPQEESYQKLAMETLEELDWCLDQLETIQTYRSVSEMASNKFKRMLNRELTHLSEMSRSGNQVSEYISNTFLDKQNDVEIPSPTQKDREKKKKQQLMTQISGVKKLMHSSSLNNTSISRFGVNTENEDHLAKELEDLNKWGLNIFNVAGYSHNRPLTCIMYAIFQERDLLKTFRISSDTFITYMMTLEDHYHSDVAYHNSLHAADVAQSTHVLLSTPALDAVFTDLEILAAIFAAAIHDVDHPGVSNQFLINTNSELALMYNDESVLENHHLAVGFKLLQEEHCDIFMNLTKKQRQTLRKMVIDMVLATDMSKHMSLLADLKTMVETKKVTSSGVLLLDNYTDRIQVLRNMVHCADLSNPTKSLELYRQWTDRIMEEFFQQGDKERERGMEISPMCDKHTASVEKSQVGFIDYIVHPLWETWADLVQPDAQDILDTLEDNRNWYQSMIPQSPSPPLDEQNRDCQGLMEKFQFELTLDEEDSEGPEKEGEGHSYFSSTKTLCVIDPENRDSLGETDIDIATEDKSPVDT
Chain of Lysosomal acid glucosylceramidase (Homo sapiens) (P04062 whole entry, looked up): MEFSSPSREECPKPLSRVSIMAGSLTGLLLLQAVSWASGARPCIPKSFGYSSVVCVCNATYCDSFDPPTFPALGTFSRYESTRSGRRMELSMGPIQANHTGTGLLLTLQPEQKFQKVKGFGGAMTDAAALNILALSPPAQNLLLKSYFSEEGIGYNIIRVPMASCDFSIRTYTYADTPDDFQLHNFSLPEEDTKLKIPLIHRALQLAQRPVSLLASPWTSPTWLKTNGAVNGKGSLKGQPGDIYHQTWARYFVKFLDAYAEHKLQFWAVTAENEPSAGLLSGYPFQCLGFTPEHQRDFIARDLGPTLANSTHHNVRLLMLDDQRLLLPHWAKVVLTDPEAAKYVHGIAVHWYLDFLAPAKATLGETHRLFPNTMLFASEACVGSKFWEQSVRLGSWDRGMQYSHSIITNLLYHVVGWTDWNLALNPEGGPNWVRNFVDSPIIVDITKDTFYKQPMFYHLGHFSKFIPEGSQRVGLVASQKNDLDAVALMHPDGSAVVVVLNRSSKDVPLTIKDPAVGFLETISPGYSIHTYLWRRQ

On to `COCC(=O)N1CCC2(CC1)CCN(C(=O)Nc1ccc(OC)cc1)CC2`, for which the figures for the Potency in assay [1] and in [5] were > 11.4 µM (inactive) and > 46 µM (inactive), respectively. Also, the activity change, negative = inhibition was -6.71% (inactive) in [2] and 4.36% (inactive) in [8]. For the same molecule, the Potency entry in [3], in assay [7] and in assay [9] was “inactive” throughout. In addition, in [4], the activity, negative = inhibition is -0.498% (inactive). Further, the molecule was classed as inactive in [6]. Besides, the max response in assay [8] (setting [14]) worked out at 13.2%; in assay [8] (setting [15]), 20.1%.

As to `O=C(c1cnccn1)N1CCC2(CC1)CN(c1ccncc1)C2`, the Potency in assay [1] is > 11.4 µM (inactive); in [5], > 46 µM (inactive). The figures for the activity change, negative = inhibition in [2] and in assay [8] were 4.42% (inactive) and -0.9% (inactive), respectively. In addition, the Potency result in assay [3], in assay [7] and in [9] was “inactive” in each case. In [4], the activity, negative = inhibition was 2.09% (inactive). For the same molecule, the max response in [8] (setting [14]) is -18.2%; in assay [8] (setting [15]), -17.9%.

For `COC(=O)N1CCC2(CC1)CN(C(c1ccccc1)c1ccccc1)C2`, the Potency in [1] is > 11.4 µM (inactive); in assay [5] it was > 46 µM (inactive); in assay [11] it was 0.794 µM (active). Further, the activity change, negative = inhibition in [2] is 3.69% (inactive); in [8], -2.77% (inactive). Also, the Potency entry in assay [3], in assay [10] and in assay [9] was “inactive” throughout. Besides, the activity, negative = inhibition in [4] is 5.28% (inactive). For the same molecule, the call in assay [6] was inactive. Further, the results for the max response in assay [8] (setting [14]) and in [8] (setting [15]) were 5.36% and 5.91%, respectively.

As for `COC(=O)N1CCC2(CCCN(C(=O)Nc3cccc(F)c3)C2)CC1`, the Potency in assay [1] was > 11.4 µM (inactive); in assay [5], > 46 µM (inactive). Also, the activity change, negative = inhibition in [2] was -3.15% (inactive); in [12] it was -20.9% (inactive); in assay [8], -17.4% (inactive). Further, the activity, negative = inhibition in assay [4] is -5.21% (inactive). Moreover, the molecule was called inactive in assay [6]. Besides, the Potency result in assay [7], in assay [11] and in [9] was “inactive” throughout. In addition, the max response in [8] (setting [14]) was -0.146%; in assay [8] (setting [15]), -17.1%.

Take `COCC(=O)N1CCC[C@@]2(CCN(C(=O)Nc3cccc(F)c3)C2)C1`: the Potency in assay [1] is > 11.4 µM (inactive); in assay [5], > 46 µM (inactive). The results for the activity change, negative = inhibition in [2] and in assay [8] were -14.2% (inactive) and 2.12% (inactive), respectively. In addition, the Potency result in [3], in [7], in [11] and in assay [9] was “inactive” in each case. Also, the activity, negative = inhibition in assay [4] is -1.05% (inactive). Further, the call in assay [6] was inactive. For the same molecule, the activation in [13] was 8.24% (inactive). The max response amounted to 19.2% in [8] (setting [14]) and 23.6% in [8] (setting [15]).

Regarding `CC(C)NC(=O)N1CCC2(CC1)CCN(S(C)(=O)=O)CC2`, the Potency in assay [1] was > 11.4 µM (inactive); in assay [5] it was > 46 µM (inactive). Besides, the activity change, negative = inhibition in [2] was -12.4% (inactive); in assay [12] it was 6.9% (inactive); in [8] it was -0.0632% (inactive). In [4], the activity, negative = inhibition is 4.06% (inactive). Moreover, in assay [6], the molecule was classed as inactive. The Potency entry in assay [7] and in [9] was “inactive” each time. The max response in assay [8] (setting [14]) was 6.33%; in assay [8] (setting [15]), 5.94%.

Consider `COc1ccc(NC(=O)N2CCCC3(CCN(C(=O)c4c(C)noc4C)CC3)C2)cc1`, for which the figures for the Potency in assay [1] and in assay [5] were > 11.4 µM (inactive) and > 46 µM (inactive), respectively. For the same molecule, the activity change, negative = inhibition in assay [2] was -6.4% (inactive); in [8] it was 3.9% (inactive). The Potency entry in assay [3], in assay [7], in [11] and in assay [9] was “inactive” each time. The activity, negative = inhibition in assay [4] was -0.272% (inactive). Also, the molecule was classed as inactive in assay [6]. The max response in assay [8] (setting [14]) was 14.4%; in [8] (setting [15]), 18.8%.
